PubChem BioAssay
Active and inactive are the calls of the source.

What was measured:
Albumin (Bos taurus) = Albumin (Bos taurus) (UniProt P02769); experiment: compounds binding labelled BSA control protein – biochemical, small-molecule microarray, Alexa647 label, 635/667 nm fluorescence, artefact control for SMM control protein annotation, profiling panel (AID 1118); conditions: BSA-A647 binding, fluorescence 635 nm, higher = more signal;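 also: score merges 667 nm emission intensity and signal-to-noise per printed compound spot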
Sequence of Albumin (Bos taurus) (P02769 whole entry, looked up): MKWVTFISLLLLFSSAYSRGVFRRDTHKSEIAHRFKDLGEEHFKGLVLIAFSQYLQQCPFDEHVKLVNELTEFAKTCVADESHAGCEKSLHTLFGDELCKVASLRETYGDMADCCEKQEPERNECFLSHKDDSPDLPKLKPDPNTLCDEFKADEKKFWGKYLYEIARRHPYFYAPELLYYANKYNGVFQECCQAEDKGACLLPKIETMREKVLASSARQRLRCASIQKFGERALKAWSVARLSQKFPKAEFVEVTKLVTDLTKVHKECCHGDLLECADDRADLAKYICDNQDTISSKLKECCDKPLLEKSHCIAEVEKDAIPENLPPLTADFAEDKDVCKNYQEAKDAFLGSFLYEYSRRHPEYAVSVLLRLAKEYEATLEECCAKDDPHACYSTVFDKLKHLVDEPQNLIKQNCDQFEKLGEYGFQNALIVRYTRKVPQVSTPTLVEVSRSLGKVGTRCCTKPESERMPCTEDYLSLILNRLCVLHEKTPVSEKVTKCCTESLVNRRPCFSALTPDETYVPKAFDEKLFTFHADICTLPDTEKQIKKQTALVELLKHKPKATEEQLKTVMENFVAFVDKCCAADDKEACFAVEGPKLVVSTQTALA

[1] = probe aXIP binding to arrayed compounds – biochemical, NeuroSMM set, 635/667 nm fluorescence, primary screen (AID 1119); conditions: small-molecule microarray, higher = more signal, called active from +8 up or from −8 down;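 also: probe is the protein aXip251-270 applied at 1 µg/mL to compound-printed slides; binding of probe to printed compounds measured as 667 nm fluorescence plus signal to noise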
[2] = probe aNOTCH3 binding on compound microarray – biochemical, small-molecule microarray, 635/667 nm fluorescence, primary screen (AID 1120); conditions: higher = more signal;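 also: probe is a biotin-tagged antibody raised against NOTCH3 rather than NOTCH3 protein; score merges spot fluorescence near 667 nm with spot signal to noise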
[3] = probe aNOTCH2 binding on compound microarray – biochemical, small-molecule microarray, 635/667 nm fluorescence, primary screen (AID 1121); conditions: higher = more signal;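 also: score merges feature fluorescence read at 667 nm with its signal to noise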
[4] = target: Carbonic anhydrase 2 (Homo sapiens) (UniProt P00918); experiment: compounds binding carbonic anhydrase 2 – biochemical, small-molecule microarray, Alexa647-labelled CAII, profiling panel (AID 1122); conditions: CAII-A647 binding fluorescence, higher = more signal
[5] = COS7 lysate on small-molecule microarray, probe aHis, 635 nm (AID 1123); conditions: COS7 cell lysate, fluorescence, higher = more signal;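 also: z-score combines 667nm fluorescence intensity with signal-to-noise per printed compound spot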
[6] = probe aLAP1 signal on lysate-treated microarray – cell lysate, small-molecule microarray, COS7 lysate, primary screen (AID 1124); conditions: probe aLAP1, fluorescence, higher = more signal;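 also: lysate comes from COS7 cells expressing LAP1 and is applied at 0.3 µg/mL; score merges spot fluorescence near 667 nm with signal-to-noise over triplicate slides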
Sam68 (KHDRBS1) = experiment: compounds binding KHDRBS1 protein – biochemical, small-molecule microarray, 635 nm fluorescence, primary screen (AID 1125); conditions: higher = more signal;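 also: score merges 667 nm channel intensity with signal to noise over triplicate slides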
[7] = tested on: Chordin-like protein 2 (CHRDL2); experiment: compounds binding chordin-like 2 – biochemical, small-molecule microarray, 635 nm fluorescence, primary screen (AID 1126); conditions: fluorescence 635 nm, higher = more signal;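 also: printed compound slides probed with Chrdl2 protein at 4 µg/mL for 1 h at 4 C; score merges 667 nm emission intensity with signal to noise over three replicate slides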
[8] = target: Concanavalin-A (Canavalia ensiformis) (UniProt P02866); experiment: compounds binding concanavalin A lectin – biochemical, small-molecule microarray, Alexa647 label, 635 nm, artefact control for SMM control protein annotation, primary screen (AID 1127); conditions: ConA-A647 binding fluorescence, higher = more signal;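 also: z combines 667 nm emission intensity with signal-to-noise across three replicate slides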
Sequence of Concanavalin-A (Canavalia ensiformis) (P02866 whole entry, looked up): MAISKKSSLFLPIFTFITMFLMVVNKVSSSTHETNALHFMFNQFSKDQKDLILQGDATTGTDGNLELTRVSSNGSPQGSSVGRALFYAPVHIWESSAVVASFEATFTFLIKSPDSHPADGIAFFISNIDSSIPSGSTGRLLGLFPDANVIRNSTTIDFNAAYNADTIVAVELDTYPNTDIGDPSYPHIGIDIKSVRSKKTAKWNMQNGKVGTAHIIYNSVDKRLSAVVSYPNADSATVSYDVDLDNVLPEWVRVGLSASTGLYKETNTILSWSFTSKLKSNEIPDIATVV

[9] = compounds binding Alexa647 anti-His antibody – biochemical, small-molecule microarray, 635 nm fluorescence, artefact control for SMM control protein annotation, primary screen (AID 1128); conditions: higher = more signal;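 also: score merges feature fluorescence with signal-to-noise for each printed compound spot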
[10] = tested on: Human papillomavirus type 1a E7 protein (residues 1-88); experiment: HPV1a E7 small-molecule binders, primary screen, biochemical, small-molecule microarray, residues 1-88, 635 nm (AID 1129); conditions: small-molecule microarray binding, fluorescence 635 nm; higher = more signal
[11] = target: Focal adhesion kinase 1 (Homo sapiens) (UniProt Q05397); experiment: PTK2 protein binding on printed compound slides – biochemical, small-molecule microarray, 635/667 nm fluorescence, BSA, DTT, primary screen (AID 1130); conditions: 635 nm fluorescence, higher = more signal;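 also: composite of spot emission at 667 nm and signal to noise over triplicate slides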
Sequence of Focal adhesion kinase 1 (Homo sapiens) (Q05397 whole entry, looked up): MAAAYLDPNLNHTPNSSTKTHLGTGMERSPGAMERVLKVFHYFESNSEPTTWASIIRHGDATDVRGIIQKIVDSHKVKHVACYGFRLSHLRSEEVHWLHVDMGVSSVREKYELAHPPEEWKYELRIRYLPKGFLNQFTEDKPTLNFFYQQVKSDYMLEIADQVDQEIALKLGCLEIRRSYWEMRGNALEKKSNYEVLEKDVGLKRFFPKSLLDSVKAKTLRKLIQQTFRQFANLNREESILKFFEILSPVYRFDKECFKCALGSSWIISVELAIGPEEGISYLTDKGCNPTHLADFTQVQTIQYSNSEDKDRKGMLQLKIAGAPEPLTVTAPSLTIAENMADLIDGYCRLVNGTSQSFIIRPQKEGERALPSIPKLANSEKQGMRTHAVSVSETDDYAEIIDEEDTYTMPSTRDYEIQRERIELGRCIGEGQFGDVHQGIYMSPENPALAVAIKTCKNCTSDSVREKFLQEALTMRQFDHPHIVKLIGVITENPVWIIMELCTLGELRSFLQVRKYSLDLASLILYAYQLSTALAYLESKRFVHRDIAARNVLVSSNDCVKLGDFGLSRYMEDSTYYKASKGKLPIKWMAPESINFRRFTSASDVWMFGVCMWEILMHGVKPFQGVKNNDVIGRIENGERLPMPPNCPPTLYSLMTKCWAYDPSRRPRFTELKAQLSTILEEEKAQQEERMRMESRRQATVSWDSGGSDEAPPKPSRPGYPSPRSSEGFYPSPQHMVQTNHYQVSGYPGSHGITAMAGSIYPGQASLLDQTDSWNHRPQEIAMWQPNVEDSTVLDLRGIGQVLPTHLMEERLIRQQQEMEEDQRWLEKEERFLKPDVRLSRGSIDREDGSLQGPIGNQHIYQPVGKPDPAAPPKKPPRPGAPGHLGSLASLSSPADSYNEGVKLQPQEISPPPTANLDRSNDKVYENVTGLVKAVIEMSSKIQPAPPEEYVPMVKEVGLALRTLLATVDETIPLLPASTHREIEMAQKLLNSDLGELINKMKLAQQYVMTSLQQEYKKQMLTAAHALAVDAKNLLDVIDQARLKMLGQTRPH

[12] = tested on: Fibrinogen (Alexa647-labelled); experiment: Alexa647-fibrinogen binding to printed small molecules – biochemical, small-molecule microarray, 635/667 nm fluorescence, artefact control for SMM control-protein annotation, profiling panel (AID 1131); conditions: fibrinogen-A647 binding fluorescence, higher = more signal;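 also: z-score merges 667 nm fluorescence with per-spot signal-to-noise over triplicate slides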
[13] = target: Follistatin (Homo sapiens) (UniProt P19883); experiment: FST protein binding to printed compounds – biochemical, small-molecule microarray, 635/667 nm fluorescence, primary screen (AID 1132); conditions: 635 nm fluorescence, higher = more signal
Sequence of Follistatin (Homo sapiens) (P19883 whole entry, looked up): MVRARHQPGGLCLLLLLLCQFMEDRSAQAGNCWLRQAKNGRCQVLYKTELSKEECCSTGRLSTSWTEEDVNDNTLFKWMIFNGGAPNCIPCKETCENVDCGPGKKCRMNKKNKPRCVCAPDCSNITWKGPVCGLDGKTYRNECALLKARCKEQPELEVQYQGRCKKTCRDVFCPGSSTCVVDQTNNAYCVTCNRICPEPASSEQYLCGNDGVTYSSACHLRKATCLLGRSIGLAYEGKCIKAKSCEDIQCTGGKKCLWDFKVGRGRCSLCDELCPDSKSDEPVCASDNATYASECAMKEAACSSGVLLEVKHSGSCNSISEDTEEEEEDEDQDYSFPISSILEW

[14] = target: Fibroblast growth factor 2 (Homo sapiens) (UniProt P09038); experiment: basic fibroblast growth factor binding to printed compounds – biochemical, small-molecule microarray, 635/667 nm fluorescence, primary screen (AID 1133); conditions: FGF2, fluorescence 635/667, higher = more signal
Sequence of Fibroblast growth factor 2 (Homo sapiens) (P09038 whole entry, looked up): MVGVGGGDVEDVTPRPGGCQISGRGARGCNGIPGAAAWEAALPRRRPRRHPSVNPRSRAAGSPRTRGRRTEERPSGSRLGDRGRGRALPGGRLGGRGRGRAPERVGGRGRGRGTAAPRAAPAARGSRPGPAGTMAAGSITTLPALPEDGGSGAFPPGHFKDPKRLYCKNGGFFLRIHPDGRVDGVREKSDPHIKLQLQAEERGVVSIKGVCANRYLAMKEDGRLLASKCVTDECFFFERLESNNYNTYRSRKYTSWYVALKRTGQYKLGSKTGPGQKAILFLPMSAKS

[15] = JC-1 mitochondrial potential readout, lung cancer cells – cell-based, A549, JC-1 fluorescence, basal, 24 h, 100 nL, profiling panel (AID 1138); conditions: higher = more signal;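 also: A549 lung adenocarcinoma cells under basal conditions with no added stimulus; test concentration not given here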
Lefty1 = Lefty1 protein binding to printed compounds – biochemical, small-molecule microarray, 635/667 nm fluorescence, primary screen (AID 1139); conditions: fluorescence 635/667, higher = more signal
[16] = tested on: wheat germ agglutinin (Triticum aestivum), Alexa647-labelled; experiment: Alexa647-WGA lectin binding to printed small molecules – biochemical, small-molecule microarray, 635/667 nm fluorescence, artefact control for SMM control-protein annotation, profiling panel (AID 1140); conditions: WGA-A647 binding, 635 nm fluorescence, higher = more signal;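 also: score merges 667 nm feature emission with signal to noise over triplicate slides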
[17] = target: Luciferin 4-monooxygenase (Photinus pyralis) (UniProt P08659); experiment: inhibition of purified Photinus pyralis luciferase – biochemical, luminescence, purified enzyme, 2006 set, primary screen (AID 1141); conditions: purified firefly luciferase, SteadyGlo luminescence, 30 min; higher = more signal, called active from +8 up or from −8 down;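 also: cell-free assay with purified firefly luciferase at 100 ng per well in PBS; test concentration not given here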
Sequence of Luciferin 4-monooxygenase (Photinus pyralis) (P08659 whole entry, looked up): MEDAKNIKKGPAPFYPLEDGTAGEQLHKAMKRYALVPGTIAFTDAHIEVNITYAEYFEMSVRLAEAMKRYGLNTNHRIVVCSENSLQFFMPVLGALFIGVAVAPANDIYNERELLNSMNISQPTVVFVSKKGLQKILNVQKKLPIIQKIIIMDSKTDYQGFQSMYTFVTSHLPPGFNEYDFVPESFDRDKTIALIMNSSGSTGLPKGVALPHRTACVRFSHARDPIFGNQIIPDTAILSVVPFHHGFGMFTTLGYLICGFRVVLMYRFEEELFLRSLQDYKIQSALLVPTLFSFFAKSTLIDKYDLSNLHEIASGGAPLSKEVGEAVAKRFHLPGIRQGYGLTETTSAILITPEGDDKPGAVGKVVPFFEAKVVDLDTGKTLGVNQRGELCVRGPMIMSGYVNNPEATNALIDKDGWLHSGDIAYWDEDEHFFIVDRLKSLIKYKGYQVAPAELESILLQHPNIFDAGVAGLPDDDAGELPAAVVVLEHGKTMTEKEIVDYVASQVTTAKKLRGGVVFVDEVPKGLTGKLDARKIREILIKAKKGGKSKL

Structure (SMILES)	composite z-score (Albumin (Bos taurus))	composite Z-score [1]	composite z-score [2]	composite z-score [3]	composite z-score [4]	composite z-score [5]	composite z-score [6]	composite z-score (Sam68 (KHDRBS1))	composite z-score [7]	composite z-score [8]	composite z-score [9]	composite z-score [10]	composite z-score [11]	composite z-score [12]	composite z-score [13]	composite z-score [14]	z-score [15]	composite z-score (Lefty1)	composite z-score [16]	z-score [17]
[N-]=[N+]=Nc1ccccc1C[C@@]1(C(N)=O)N=C(c2ccc(OCCCO)cc2)O[C@@H]1c1ccccc1N=[N+]=[N-]	1.01	0.127 (inactive)	0.0059	0.0342	0.441	1.34	-0.0264	0.666	-0.359	0.716	1.76	1.23	0.0444	0.637	0.062	-0.0354	-0.498	-0.37	0.0911	-4.2 (inactive)
O=C1NC(=O)C2C1C=CC(C(O)c1ccco1)N2Nc1ccc(Cl)cc1Cl (stereo not given)	0.78	0.731 (inactive)	-0.0967	-0.153	0.794	1.28	0.317	-0.0532	0.167	0.321	0.478	0.944	-0.367	-0.468	1.13	-0.311	-0.553	0.121	0.673	-0.512 (inactive)
COc1ccc(CCNC(=O)[C@@]2(c3ccc([N+](=O)[O-])cc3)CC(=O)N(C3CCCCC3)[C@@H]2c2ccc(CO)cc2)cc1	0.143	0.665 (inactive)	0.245	0.0224	0.283	1.89	0.0344	1.16	-0.0865	0.952	1.84	1.22	0.757	0.393	0.695	0.373	2.09	-0.381	0.793	-1.74 (inactive)
COC(=O)c1c(CC[C@@H](CO)NC(=O)N[C@@H](C)Cn2cc(-c3ccccn3)nn2)oc(C(C)=O)c1C(=O)OC	-0.373	0.615 (inactive)	0.11	-0.0995	0.708	0.267	-0.555	0.871	0.204	0.743	1.73	-0.0012	-0.291	-0.676	1.28	0.707	-0.467	0.936	0.184	0.641 (inactive)
COC(=O)[C@@]1(Cc2ccc(OC)cc2)[C@H]2c3cc(C(=O)N4CCCC4)n(CCO)c3C[C@H]2CN1C(=O)c1ccccc1	0.245	-0.423 (inactive)	0.302	0.0918	0.847	2.46	0.57	0.827	-0.0307	0.716	0.603	1.18	1.05	0.875	0.113	-0.2	-0.117	-0.539	1.03	1.01 (inactive)
